# According to the supplement of paper PMC8728848:
# The entries come from a sample that favours the strongest signals as a whole.
# Assays:
# Assay in all cases: glycan array binding signal (z-score within array); higher = stronger binding
# Settings in all cases: glycan notation: IUPAC condensed, linker removed
# [1] = test system: Neu5Ac(a2-6)Gal(b1-4)GlcNAc(b1-3)[Neu5Ac(a2-6)Gal(b1-4)GlcNAc(b1-6)]GalNAc
# Procedure, shortened: (§1)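 From the Consortium for Functional Glycomics database, 3228 arrays were curated, keeping only those whose protein sequence was available. Binding is given as a within-array Z-score averaged across arrays sharing a protein sequence and across linkers. Negative Z-scores can be read as non-binding.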
# [2] = test system: Neu5Ac(a2-6)Gal(b1-4)GlcNAc6S
# Procedure, shortened: as §1
# [3] = test system: Neu5Ac(a2-6)Gal
# Procedure, shortened: as §1
# [4] = test system: Neu5Ac(a2-8)Neu5Ac(a2-3)Gal(b1-3)GalNAc(b1-4)[Neu5Ac(a2-3)]Gal(b1-4)Glc
# Procedure, shortened: as §1
# [5] = test system: Neu5Ac(a2-6)Gal(b1-4)GlcNAc(b1-6)[Gal(b1-3)GlcNAc(b1-3)]Gal(b1-4)Glc
# Procedure, shortened: as §1
# [6] = test system: Neu5Ac(a2-6)Gal(b1-4)GlcNAc
# Procedure, shortened: as §1
# [7] = test system: Neu5Ac(a2-6)GlcNAc(b1-4)GlcNAc
# Procedure, shortened: as §1
# [8] = test system: Neu5Ac(a2-8)Neu5Ac(a2-3)Gal(b1-3)GalNAc(b1-4)[Neu5Ac(a2-8)Neu5Ac(a2-3)]Gal(b1-4)Glc
# Procedure, shortened: as §1
# [9] = test system: Neu5Ac(a2-8)Neu5Ac(a2-3)Gal(b1-4)GlcNAc
# Procedure, shortened: as §1
substance,measurement,setting,value
AgI/II Vhelical-GFP (Streptococcus mutans),glycan array binding signal (z-score),[1],-0.298
same,glycan array binding signal (z-score),[2],-0.076
same,glycan array binding signal (z-score),[3],-0.257
same,glycan array binding signal (z-score),[4],-0.253
Epa22,glycan array binding signal (z-score),[5],0.104
same,glycan array binding signal (z-score),[6],-0.607
same,glycan array binding signal (z-score),[7],-0.046
"MIC3-MAR1b (Eimeria tenella), B6VCV4",glycan array binding signal (z-score),[5],1.38
Actinohivin (Actinomycete K97),glycan array binding signal (z-score),[2],-0.199
same,glycan array binding signal (z-score),[3],-0.147
"SpGH101 (Streptococcus pneumoniae), Q8DR60",glycan array binding signal (z-score),[6],-0.172
"MIC3-MAR5 (Eimeria tenella), B6VCV4",glycan array binding signal (z-score),[4],3.86
"BambL (Burhholderia ambifaria), Q0B4G1",glycan array binding signal (z-score),[8],-0.308
AgI/IIC123-GFP (Streptococcus mutans),glycan array binding signal (z-score),[9],-0.506
